Assay outcomes deposited in PubChem by National Center for Advancing Translational Sciences (NCATS).
The entries come from a sample that favours hits as a whole.
AMA1-RON2 inh – inhibitors of Plasmodium falciparum AMA1-RON2 interaction | AlphaScreen AMA1-biotinylated RON2 peptide binding | Potency, µM (top dose mostly 58.2 µM), without a hit: at the highest dose activity change, negative = inhibition, actives largely listed as inhibitors | 360,000 compounds, 0.2% hits;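 also: potency is read from the fitted curve at half-maximal effect; 0% = vehicle wells and -100% = peptide control; nearly all actives have a fitted effect of over 45% in size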
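AMA1 (3D7) with his tag at 25 nM final met compounds first, then biotinylated RON2 peptide at 25 nM; detection used donor plus acceptor beads, 10 µg/mL apiece, read by AlphaScreen after 30 min at room temperature.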
Shiga toxin inh – Shiga toxin inhibition; Vero cells, Shiga toxin protein synthesis inhibition reporter; inhibition, % at 38.7 µM; 290,000 compounds, 9.2% hits; AID 2315; in the data active = inhibition mostly above about 28%, no sharp cut-off; inactive = mostly below about 43%; also: 0% is about no effect
Cycloheximide cs – counter-screen hit for Shiga toxin inhibitors, cycloheximide; max response, %; 300,000 compounds, 12% hits; AID 2314; cell reporter, cycloheximide protein synthesis inhibition counterscreen; in the data active = max response mostly above about 13%, no sharp cut-off; inactive = mostly below about 14%; also: read at 38.3 µM for the half of the compounds with a filed dose; 0% is about no effect
AmpC no deterg – AmpC beta-lactamase inhibition without detergent. P00811. AmpC nitrocefin hydrolysis, absorbance 480 nm, 0.0001% Triton. Potency, µM (highest dose often 57.1 µM), for inactives: top-dose activity change, negative = inhibition, most hits filed as inhibitors. 330,000 compounds, 0.52% hits. AID 485341;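 also: potency is read from the fitted curve at half-maximal effect; plate controls were no compound for no effect and no enzyme for full effect; nearly all actives have a fitted effect of over 20% in size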
Target sequence (P00811 whole entry, looked up): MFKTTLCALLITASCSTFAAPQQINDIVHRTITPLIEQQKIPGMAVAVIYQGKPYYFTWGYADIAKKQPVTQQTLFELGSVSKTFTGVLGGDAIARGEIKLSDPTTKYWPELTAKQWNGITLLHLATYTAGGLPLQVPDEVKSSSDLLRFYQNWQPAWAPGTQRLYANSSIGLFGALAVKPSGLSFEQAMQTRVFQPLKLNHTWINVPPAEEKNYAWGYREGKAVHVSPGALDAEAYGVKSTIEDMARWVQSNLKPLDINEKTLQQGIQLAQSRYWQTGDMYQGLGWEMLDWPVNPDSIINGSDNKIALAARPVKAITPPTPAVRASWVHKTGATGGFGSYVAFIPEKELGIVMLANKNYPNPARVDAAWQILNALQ
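20 mM phosphate pH 7.0 + 0.01% (detergent screen) or 0.0001% Triton X-100; 5.3 nM AmpC reagent; cpd preinc 15 min RT; nitrocefin (800 uM stock) to start; A480 q20 s × 4 min; Activity was normalised to no-enzyme and no-compound control wells.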
SARS PLpro yeast – inhibitors of SARS-CoV papain-like protease in yeast | S. cerevisiae expressing SARS-CoV PLpro, growth rescue | Potency, µM (series often up to 32.9 µM), for the others: at the highest dose activity, positive = growth rescue, usual class: activators | 330,000 compounds, 0.19% hits | AID 485353; calls by dose curve; also: potency is read from the fitted curve at half-maximal effect; 0% is about no effect; nearly all actives have a fitted effect of over 55% in size
AmpC detergent – AmpC beta-lactamase inhibition with detergent present. AmpC hydrolysis of nitrocefin, absorbance 480 nm, 0.01% Triton. Potency, µM (highest dose often 114 µM), inactives show at the top dose activity change, negative = inhibition, actives largely listed as inhibitors. 370,000 compounds, 0.041% hits. AID 485294;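 also: potency is read from the fitted curve at half-maximal effect; 0% = no-compound wells and -100% = no-enzyme wells; nearly all actives have a fitted effect of over 25% in size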
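AmpC (5.3 nM in the dispensed reagent) in 20 mM phosphate pH 7.0 with 0.01% (detergent screen) or 0.0001% Triton X-100 was preincubated with compounds for 15 min at room temperature. Nitrocefin was then added from an 800 uM solution, and hydrolysis was followed at 480 nm.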
Active calls of the source: *; ? = inconclusive; · = not tested or not shown; [ ] = dose if it differs, or a comment. Unless noted, calls follow the shape of the dose curve; as a rule, active = well fitted curve in the direction sought with a large enough effect; inconclusive = small, poorly fitted or top-dose-only effect, or another doubt; inactive = no such curve, though single readings can be large; an effect the other way counts as inactive or inconclusive.

SMILES	AMA1-RON2 inh	Shiga toxin inh	Cycloheximide cs	AmpC no deterg	SARS PLpro yeast	AmpC detergent
C[C@@H]1CN([C@H](C)CO)C(=O)c2cc(NC(=O)Cc3ccccc3)ccc2O[C@H]1CN(C)Cc1ccc(Oc2ccccc2)cc1	9%	·	·	224%	-4%	·
COc1ccc(CC(=O)Nc2ncc([N+](=O)[O-])s2)cc1OC	37%	-8	0	-41%	0%	-1%
C=CCNC(=O)c1ccc(-c2nc(-c3ccc(Cl)cc3Cl)cs2)cc1	21%	10	4	-13%	-6%	-13%
CN(Cc1c(F)cccc1Cl)C(=O)c1cc2ccccc2o1	10%	35	37*	-15%[11.4 µM]	-1%	-18%
C/C(=N/NS(=O)(=O)c1ccccc1)c1ccc(Cl)cc1	23%	-5	-7	-15%	-1%	0%
COc1nc(C)c2cc(C)oc2n1	-7%	-5	-4	-14%	-5%	-1%
CCOC(=O)C(C)(C)Sc1ncnc2nc[nH]c12	0%	-8	-4	-17%	3%	-10%
COc1ccc(NC(=O)c2ccc(Br)o2)c([N+](=O)[O-])c1	-12%	41	19*	-4%	-2%	0%
COc1cccc(CN2CCC(Oc3ccc(C(=O)NCc4ccccn4)cc3)CC2)c1O	-14%	-4	-1	4%	5%	?
Cc1cc(C(=O)N/N=C/c2ccc(Cl)c([N+](=O)[O-])c2)c(C)n1-c1ccc(F)cc1	8%	35*	13	16µM*	3%	-9%
O=c1c2cc(N3CCOCC3)ccc2[nH]c(=S)n1CC1CCCO1 (configuration not stated)	36%	54*	10	-15%	0%	-7%
O=C(CCc1nnc(-c2ccsc2)o1)NCc1ccccc1OC(F)(F)F	-1%	9	10*	23%	0%	-1%
CCOc1ccc(-n2cnc3sc(C)c(C)c3c2=O)cc1	-5%	-6	-2	-20%	-8%	?
COc1ccccc1Nc1nc2ccccc2n1C	-2%	66*	30*	-29%	8%	-5%
COc1ccc(C(=O)Nc2ccc3nc(SCc4ccc(C)cc4)sc3c2)cc1	·	·	·	·	·	15%
O=C(CCCc1ccccc1)Nc1ccc(Br)cc1F	23%	·	55*	-19%	-2%	9%
O=C(Cc1ccc(-n2cccc2)cc1)N1CCc2ccccc21	-4%	47	20*	-14%	1%	3%
COCc1nn2c(N)c(-c3ccccc3)cnc2c1-c1ccccc1	34%	33*	38*	129%	-2%	?
COc1ccc2cc(C(=O)NC3CCCCC3)c(=O)oc2c1	-18%	-17	-1	-13%	-2%	2%
O=C(CCCOc1ccccc1)Nc1nccs1	-12%	31	10	-8%	9%	-13%
COc1ccc(NCC(=O)Nc2ccc(C#N)cc2)cc1Cl	12%	-20	-2	-36%	-14%	-12%
Cc1ccc(-n2nc3ccc(NC(=O)C(C)C)cc3n2)cc1	39%	119*	54*	-2%	-1%	-11%
Nc1c(S(=O)(=O)O)cc(NC(=O)c2ccccc2)c2c1C(=O)c1ccccc1C2=O	?	-18	7	104%	-2%	-13%
COc1ccccc1Nc1ncccc1C(=O)O	21%	17	-1	-14%	9%	-8%
CCOC(=O)c1cc2cc(OC)ccc2[nH]1	0%	110*	49*	-21%	0%	?
SMILES	AMA1-RON2 inh	Shiga toxin inh	Cycloheximide cs	AmpC no deterg	SARS PLpro yeast	AmpC detergent
COc1ccc(CCNC(=O)CN(C)S(=O)(=O)c2ccc3c(c2)CCC(=O)N3)cc1OC	4%	-9	-2	6%	2%	5%
COc1ccc(CCn2c(S)nc3ccccc3c2=O)cc1	33%	41*	30*	-16%	3%	-12%
Fc1ccccc1OCCn1c(=S)[nH]c2ccccc21	43%	28*	24*	-42%	?	0%
COc1ccc(/C=N\NC(=O)C2=NNC(=O)C2C)cc1 (configuration not stated)	22%	42*	25*	-20%	-8%	-4%
O=C(Nc1ccc2c(c1)OCO2)c1ccc(Cl)s1	1%	81*	78*	-26%	-7%	-11%
Cc1oc2c(c1C(=O)NC(Cc1c[nH]c3ccccc13)C(=O)O)CCCC2 (configuration not stated)	-7%	-2	-9	-25%	-1%	?
CN1CCN(c2ccc(C(=O)c3ccccc3)cc2[N+](=O)[O-])CC1	3%[11.6 µM]	32*	40*	1%	2%	-18%
N=c1oc2ccccc2cc1C(=O)NC1CCCCCC1	-20%	123*	56*	0%	2%	0%
CCC(C)NC(=O)CSC1=Nc2ccccc2C2=NC(c3ccccc3)C(=O)N12 (configuration not stated)	3%	-13	-6	-11%	2%	0%
Cc1cc(C(=O)CN2CCC(C)CC2)c(C)n1-c1ccc(F)cc1	-11%	22*	32*	-10%	14%	-2%
CNc1nc(N)c(C(=O)Nc2cc(C)on2)s1	27%	88*	30*	-13%	-1%	3%
COc1cc(OC)cc(C(=O)N(Cc2nc(-c3cccc(C)c3)no2)C(C)C)c1	-9%	-4	-1	114%	-14%	4%
COC(=O)C1C(O)C(C)C(O)C(C)(O)/C=C\C=C(/C)C(=O)Nc2c(C)c(OC(C)=O)c3c(c2O)C(=O)C(C)=C2OCOC(=C23)/C(C)=C/C(C)(O)C(O)C(C)C1O (configuration not stated)	7%	2	1	154%	2%	1%
COc1ccc(N/C=C/C(=O)c2ccccc2)cc1	1%	·	9	-21%	-1%	-12%
CCOC(=O)c1ccc(NC(=O)COC(=O)Cc2csc(-c3ccccc3)n2)cc1	21%	8	11	-25%	-13%	-5%
N[C@@H](Cn1c2c(c(=O)[nH]c1=O)CCC2)C(=O)O	·	5	-3	·	·	·
Clc1ccccc1C1CC(c2ccccc2)=Nc2ccccc2N1 (configuration not stated)	-18%	93*	43*	-32%	-2%	-5%
CC1(O)CC(=O)N(c2ccccc2)O1 (configuration not stated)	4%	-7	17	-32%	-5%	?
COc1ccc(CCc2nnc(CCC(=O)NCc3cc(C(C)C)no3)o2)cc1	?	80*	35*	5%	0%	-6%
CN1CCC(CNC(=O)Nc2csc3ccccc23)CC1	24%	36	25	-14%	-2%	-3%
CC(NS(=O)(=O)c1ccc(Cl)cc1)C(=O)OCC(=O)Nc1ccc(N(C)C)cc1 (configuration not stated)	?	·	·	-13%	-5%	?
Cc1ccc(C(=O)N(C)c2nnc(-c3ccncc3)s2)cc1	-10%	58*	15*	-1%	1%	-6%
Fc1ccc(-c2ccc(Nc3cccc(F)c3)nn2)cc1	-10%	51*	46*	-14%	0%	-2%
O=C1CN(C(=O)/C=C/c2ccccc2)CCN1	-2%	-4	-2	-6%	1%	?
CCOC(=O)C1CCCN(C(=O)c2ccc3oc(CCc4ccccc4)nc3c2)C1 (configuration not stated)	16%	38	39*	105%	-1%	-2%
